# Experimental data reported in ChEMBL document CHEMBL5606460, “ASAP - DENV-2 NS2B-NS3 protease fluorescence single point” (2024).
# The whole screen tested about 2,000 compounds, of which about 110 (5.5%) showed an effect of 50% or more. Shown is part of a subset that was picked to be rich in strong results.
# Biological target: Genome polyprotein (dengue virus type 2) (UniProt P29990)
# [1] = Thailand/16681/1984, Concentration 25.0 uM, Number of replicates 1.0
smiles,measurement,setting,value
O=Cc1ccc(N2CCC(C(=O)N3CCNC(=O)C34CCCCC4)CC2)cc1,inhibition,[1],13.7%
CCCCN(Cc1ccc(F)cc1)C(=O)C1CCN(c2ccc(C=O)cc2)CC1,inhibition,[1],16.4%
COc1cc(C(=O)Nc2cnc3ccccc3c2)nc(N2CCNCC2)n1,inhibition,"Thailand/16681/1984, Concentration 49.5 uM, Number of replicates 2.0, Standard deviation 9.540542197549359 %",4.46%
same,inhibition,"Thailand/16681/1984, Concentration 99.01 uM, Number of replicates 2.0, Standard deviation 4.349736840709832 %",6.31%
same,inhibition,"Thailand/16681/1984, Concentration 198.0 uM, Number of replicates 2.0, Standard deviation 5.514135579540427 %",7.41%
O=Cc1ccc(N2CCC(C(=O)N3CCCN(c4ccc(C(F)(F)F)cn4)CC3)CC2)cc1,inhibition,[1],9.22%
Cc1cc(CO)c2cccc(Cc3cccc(NC(=O)c4cc(C(=O)O)[nH]n4)c3)c2n1,inhibition,"Thailand/16681/1984, Concentration 49.95 uM, Number of replicates 2.0, Standard deviation 0.024232414845035546 %",4.13%
same,inhibition,"Thailand/16681/1984, Concentration 99.9 uM, Number of replicates 2.0, Standard deviation 0.7422093740247248 %",7.91%
COCc1cc(-c2ccccc2C(=O)Nc2cnn(C)c2)ccn1,inhibition,"Thailand/16681/1984, Concentration 49.5 uM, Number of replicates 2.0, Standard deviation 1.4111132401966338 %",-5.45%
same,inhibition,"Thailand/16681/1984, Concentration 99.01 uM, Number of replicates 2.0, Standard deviation 1.6255328031848963 %",-5.34%
same,inhibition,"Thailand/16681/1984, Concentration 198.0 uM, Number of replicates 2.0, Standard deviation 0.730186058256325 %",-4.12%
O=Cc1ccc(N2CCC(C(=O)NCC(=O)Nc3ccc(F)c(F)c3)CC2)cc1,inhibition,[1],14.1%
Cn1c(C(=O)Nc2cc(Cl)cc(C(=O)NC(C)(C)CO)c2)cccc1=O,inhibition,"Thailand/16681/1984, Concentration 49.5 uM, Number of replicates 2.0, Standard deviation 0.4081268580659683 %",-0.99%
same,inhibition,"Thailand/16681/1984, Concentration 99.01 uM, Number of replicates 2.0, Standard deviation 2.113430221710736 %",-1.01%
same,inhibition,"Thailand/16681/1984, Concentration 198.0 uM, Number of replicates 2.0, Standard deviation 2.072570516879941 %",0.352%
NCc1cn(C2CCN(c3nc(-c4ccccc4)cs3)CC2)nn1,inhibition,"Thailand/16681/1984, Concentration 49.5 uM, Number of replicates 2.0, Standard deviation 0.032513427640456005 %",-4.62%
same,inhibition,"Thailand/16681/1984, Concentration 99.01 uM, Number of replicates 2.0, Standard deviation 1.6651164489567518 %",-3.29%
same,inhibition,"Thailand/16681/1984, Concentration 198.0 uM, Number of replicates 2.0, Standard deviation 1.091599962537426 %",0.094%
CC1(C)C[C@]1(CNC(=O)C1CCN(c2ccc(C=O)cc2)CC1)c1ccccc1,inhibition,[1],12.2%
O=Cc1ccc(N2CCC(C(=O)N3CCc4c(Br)cccc4C3)CC2)cc1,inhibition,[1],2.83%
Cc1cc(CO)c2cccc(NC(=O)c3nc(N)n[nH]3)c2n1,inhibition,"Thailand/16681/1984, Concentration 49.95 uM, Number of replicates 2.0, Standard deviation 1.7045480288991801 %",42.6%
same,inhibition,"Thailand/16681/1984, Concentration 99.9 uM, Number of replicates 2.0, Standard deviation 15.015963199334223 %",67.3%
Cc1cc(CO)c2cccc(Cc3ccccc3NC(=O)c3nc(N)n[nH]3)c2n1,inhibition,"Thailand/16681/1984, Concentration 49.95 uM, Number of replicates 2.0, Standard deviation 1.581349166072865 %",0.804%
same,inhibition,"Thailand/16681/1984, Concentration 99.9 uM, Number of replicates 2.0, Standard deviation 1.2268610426733166 %",4.88%
Cc1cc(CO)c2cccc(Cc3cccc(NC(=O)c4nc(N)n[nH]4)c3)c2n1,inhibition,"Thailand/16681/1984, Concentration 49.95 uM, Number of replicates 2.0, Standard deviation 2.1470069511188496 %",1.75%
same,inhibition,"Thailand/16681/1984, Concentration 99.9 uM, Number of replicates 2.0, Standard deviation 2.660737289988502 %",8.09%
O=C(NCCc1cncnc1)c1cn([C@H]2CCCNC2)nn1,inhibition,"Thailand/16681/1984, Concentration 49.5 uM, Number of replicates 2.0, Standard deviation 3.1505652659838077 %",-3.39%
same,inhibition,"Thailand/16681/1984, Concentration 99.01 uM, Number of replicates 2.0, Standard deviation 0.03260817375590849 %",-4.66%
same,inhibition,"Thailand/16681/1984, Concentration 198.0 uM, Number of replicates 2.0, Standard deviation 5.615654862136011 %",-0.277%
Clc1ccc2[nH]cc(Cc3ccc(-c4nn[nH]n4)cc3)c2c1,inhibition,"Thailand/16681/1984, Concentration 99.5 uM, Number of replicates 2.0, Standard deviation 0.137702183454793 %",89.8%
same,inhibition,"Thailand/16681/1984, Concentration 295.6 uM, Number of replicates 2.0, Standard deviation 0.013886206472581278 %",98.9%
O=C(O)[C@H](c1c[nH]c2ccccc12)N1CCC(c2cnc3ccc[nH]c2-3)CC1,inhibition,"Thailand/16681/1984, Concentration 49.5 uM, Number of replicates 2.0, Standard deviation 2.9336110336729484 %",-1.93%
same,inhibition,"Thailand/16681/1984, Concentration 99.01 uM, Number of replicates 2.0, Standard deviation 1.2688833051000123 %",-1.4%
same,inhibition,"Thailand/16681/1984, Concentration 198.0 uM, Number of replicates 2.0, Standard deviation 1.8509089452057481 %",0.519%
CCCC[C@H](NC(C)=O)C(=O)N[C@H](C(=O)NCc1ccc(CN)cc1)c1ccccc1,inhibition,"Thailand/16681/1984, Concentration 49.5 uM, Number of replicates 2.0, Standard deviation 1.3580554366166637 %",0.537%
same,inhibition,"Thailand/16681/1984, Concentration 99.01 uM, Number of replicates 2.0, Standard deviation 18.440494023113153 %",14.1%
same,inhibition,"Thailand/16681/1984, Concentration 198.0 uM, Number of replicates 2.0, Standard deviation 14.8908767477505 %",56%
CC(=O)N[C@H](C(=O)Nc1cccc(C(N)=O)c1)c1ccc(OCc2ccccc2)cc1,inhibition,"Thailand/16681/1984, Concentration 49.5 uM, Number of replicates 2.0, Standard deviation 1.41100239398505 %",-2.21%
same,inhibition,"Thailand/16681/1984, Concentration 99.01 uM, Number of replicates 2.0, Standard deviation 6.402498423083348 %",0.486%
same,inhibition,"Thailand/16681/1984, Concentration 198.0 uM, Number of replicates 2.0, Standard deviation 5.599350943845451 %",0.73%
CCCCCC(=O)N[C@@H](Cc1ccccc1)C(=O)NCc1cccc(CN)c1,inhibition,"Thailand/16681/1984, Concentration 49.5 uM, Number of replicates 2.0, Standard deviation 0.5911657110409295 %",-0.287%
same,inhibition,"Thailand/16681/1984, Concentration 99.01 uM, Number of replicates 2.0, Standard deviation 0.7592516208074989 %",-0.251%
same,inhibition,"Thailand/16681/1984, Concentration 198.0 uM, Number of replicates 2.0, Standard deviation 1.593950905190228 %",-0.639%
CCCC[C@H](NC(C)=O)C(=O)N[C@H](C(=O)Nc1ccc(C(N)=O)cc1)c1ccc(OCc2ccccc2)cc1,inhibition,"Thailand/16681/1984, Concentration 49.5 uM, Number of replicates 2.0, Standard deviation 2.073896751762033 %",-0.623%
same,inhibition,"Thailand/16681/1984, Concentration 99.01 uM, Number of replicates 2.0, Standard deviation 0.38726109133313447 %",4.02%
same,inhibition,"Thailand/16681/1984, Concentration 198.0 uM, Number of replicates 2.0, Standard deviation 0.14852549415239058 %",23%
